PubChem BioAssay AID1159580 (chemical genetic matrix, 2015)
The campaign covered roughly 5,500 compounds. About 2,000 (36%) were called active. Not shown: some 18% with an inconclusive outcome. No stated cut-off is given here; in the data, active means normalized growth mostly below about 0.91 (no sharp cut-off); inconclusive means no clear call, values can overlap the other calls; inactive means mostly above about 0.92. Some of the results follow.

Assay: chemical genetic growth profiling, strain panel (AID 1159580);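 further: tested at 20 µM; growth read once vehicle control cultures reached saturation at 30 °C; 1 = growth at the plate median or of vehicle wells; lower values mean less growth of the strain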
Conditions: S. cerevisiae deletion strains, growth OD
[1] = locus YDL101C, strain DUN1, hits give low values
[2] = locus YHR030C, strain SLT2, hits give low values

Measured: normalized growth

CC(=CC1CCC(C)C2CCC(C)=C12)C(=O)O (configuration not stated)
inactive: locus YAL021C, strain ccr4, hits give low values 0.948 | locus YAL030W, strain snc1, hits give low values 0.93 | locus YBL061C, strain skt5, hits give low values 0.931 | locus YBR009C, strain hhf1, hits give low values 0.958 | locus YBR023C, strain chs3, hits give low values 0.929 | locus YBR231C, strain swc5, hits give low values 0.923 | locus YBR279W, strain paf1, hits give low values 0.95 | locus YCL011C, strain gbp2, hits give low values 0.986 | locus YCL016C, strain dcc1, hits give low values 0.927 | locus YCL069W, strain vba3, hits give low values 0.956 | locus YCR088W, strain abp1, hits give low values 0.938 | locus YDL005C, strain med2, hits give low values 0.953 | locus YDL040C, strain nat1, hits give low values 0.935 | locus YDR001C, strain nth1, hits give low values 0.943 | locus YDR069C, strain doa4, hits give low values 0.931 | locus YDR159W, strain sac3, hits give low values 0.888 | locus YDR195W, strain ref2 1.12 | locus YDR297W, strain sur2, hits give low values 0.943 | locus YDR334W, strain swr1, hits give low values 0.927 | locus YDR335W, strain msn5, hits give low values 0.944 | locus YEL003W, strain gim4, hits give low values 0.958 | locus YEL037C, strain rad23, hits give low values 0.942 | locus YEL061C, strain CIN8 (second series), hits give low values 0.947 | locus YER015W, strain faa2, hits give low values 0.971 | locus YER016W, strain bim1, hits give low values 0.936 | locus YER111C, strain swi4, hits give low values 0.923 | locus YER155C, strain BEM2 (second series), hits give low values 0.873 | locus YFR010W, strain ubp6, hits give low values 0.965 | locus YGL227W, strain vid30, hits give low values 0.952 | locus YGL240W, strain doc1, hits give low values 0.941 | locus YGL253W, strain hxk2, hits give low values 0.937 | locus YHR013C, strain ard1, hits give low values 0.954 | locus YHR027C, strain rpn1, hits give low values 0.956 | locus YHR142W, strain chs7, hits give low values 0.901 | locus YJL092W, strain hpr5, hits give low values 0.93 | locus YJL095W, strain BCK1 (second series), hits give low values 0.927 | locus YJL115W, strain asf1, hits give low values 0.965 | locus YJL154C, strain vps35, hits give low values 0.934 | locus YJL164C, strain tpk1, hits give low values 0.923 | locus YJL166W, strain qcr8, hits give low values 0.917 | locus YKL160W, strain elf1, hits give low values 0.939 | locus YKR026C, strain gcn3, hits give low values 0.939 | locus YLL001W, strain dnm1, hits give low values 0.966 | locus YLL026W, hits give low values 0.946 | locus YLL041C, strain sdh2, hits give low values 0.955 | locus YLR027C, strain aat2, hits give low values 0.953 | locus YLR221C, strain rsa3, hits give low values 0.943 | locus YLR258W, strain gsy2, hits give low values 0.941 | locus YLR357W, strain rsc2, hits give low values 1.01 | locus YLR384C, strain iki3, hits give low values 0.926 | locus YML120C, strain ndi1, hits give low values 0.968 | locus YMR058W, strain fet3, hits give low values 0.937 | locus YMR125W, strain sto1, hits give low values 0.937 | locus YMR129W, hits give low values 0.928 | locus YNL209W, strain ssb2, hits give low values 0.978 | locus YNL248C, strain rpa49, hits give low values 0.972 | locus YNL322C, strain KRE1 (second series), hits give low values 0.94 | locus YNR049C, strain mso1, hits give low values 0.941 | locus YOR001W, strain rrp6, hits give low values 0.942 | locus YOR070C, strain gyp1, hits give low values 0.943 | locus YOR080W, strain dia2, hits give low values 0.961 | locus YOR083W, strain WHI5, hits give low values 0.933 | locus YOR106W, strain vam3, hits give low values 0.914 | locus YOR265W, strain rbl2, hits give low values 0.956 | locus YOR290C, strain snf2, hits give low values 0.918 | locus YPL078C, strain atp4, hits give low values 0.946 | locus YPL106C, strain sse1, hits give low values 1.04
active: locus YAL026C, strain drs2, hits give low values 0.904 | locus YBR171W, strain sec66, hits give low values 0.876 | locus YDR137W, strain rgp1, hits give low values 0.573 | locus YDR392W, strain spt3, hits give low values 0.373 | locus YGL167C, strain pmr1, hits give low values 0.892 | locus YGL173C, strain kem1, hits give low values 0.891 | locus YJL129C, strain trk1, hits give low values 0.799 | locus YKR091W, strain srl3, hits give low values 0.93 | locus YLR262C, strain YPT6 (second series), hits give low values 0.591 | locus YLR320W, strain mms22, hits give low values 0.779 | locus YLR342W, strain FKS1, hits give low values 0.887 | locus YLR370C, strain arc18, hits give low values 0.906 | locus YMR205C, strain PFK2, hits give low values 0.859 | locus YMR231W, strain pep5, hits give low values 0.898 | locus YNL071W, strain lat1, hits give low values 0.875 | locus YOR270C, strain vph1, hits give low values 0.727 | locus YPL051W, strain arl3, hits give low values 0.907 | locus YPL240C, strain hsp82, hits give low values 0.925

CCOC(=O)c1cnc(-c2ccccn2)[nH]c1=O
inactive: locus YAR019C, strain CDC15, hits give low values 0.933 | locus YBL105C, strain PKC1, hits give low values 0.955 | locus YBR135W, strain CKS1, hits give low values 0.932 | locus YBR136W, strain MEC1, hits give low values 0.94 | locus YBR160W, strain CDC28, hits give low values 0.934 | locus YDL017W, strain CDC7, hits give low values 0.957 | locus YDL028C, strain MPS1, hits give low values 0.94 | [1] 0.955 | locus YDL108W, strain KIN28, hits give low values 0.943 | locus YDL132W, strain cdc53, hits give low values 0.948 | locus YDL214C, strain PRR2, hits give low values 0.825 | locus YDR052C, strain DBF4, hits give low values 0.952 | locus YDR054C, strain cdc34, hits give low values 0.899 | locus YDR226W, strain ADK1, hits give low values 0.935 | locus YDR477W, strain SNF1, hits give low values 0.85 | locus YER133W, strain GLC7, hits give low values 0.856 | locus YFL009W, strain cdc4, hits give low values 0.907 | locus YFL029C, strain CAK1, hits give low values 0.932 | locus YFR003C, strain YPI1, hits give low values 0.947 | locus YFR019W, strain FAB1, hits give low values 0.819 | locus YFR028C, strain CDC14, hits give low values 0.937 | locus YGR040W, strain KSS1, hits give low values 0.866 | locus YGR052W, strain FMP48, hits give low values 0.69 | locus YGR092W, strain DBF2, hits give low values 0.638 | locus YHR082C, strain KSP1, hits give low values 0.839 | locus YHR205W, strain SCH9, hits give low values 0.965 | locus YIL147C, strain SLN1, hits give low values 0.935 | locus YJL128C, strain PBS2, hits give low values 1.01 | locus YJL157C, strain FAR1, hits give low values 0.743 | locus YJR016C, strain ILV3, hits give low values 0.934 | locus YJR066W, strain TOR1 (second series), hits give low values 0.741 | locus YJR066W, strain TOR1, hits give low values 0.652 | locus YKL048C, strain ELM1, hits give low values 0.927 | locus YKL067W, strain YNK1, hits give low values 0.818 | locus YKL101W, strain HSL1, hits give low values 0.871 | locus YKL193C, strain SDS22, hits give low values 0.917 | locus YKL203C, strain TOR2, hits give low values 0.901 | locus YLR133W, strain CKI1, hits give low values 0.834 | locus YLR403W, strain SFP1, hits give low values 0.785 | locus YML070W, strain DAK1, hits give low values 0.744 | locus YMR001C, strain CDC5, hits give low values 0.934 | locus YMR205C, strain PFK2 (second series), hits give low values 0.848 | locus YMR277W, strain FCP1, hits give low values 0.922 | locus YNL006W, strain LST8, hits give low values 0.966 | locus YNL020C, strain ARK1, hits give low values 0.833 | locus YNL161W, strain CBK1, hits give low values 0.933 | locus YNL183C, strain NPR1, hits give low values 0.603 | locus YNL207W, strain RIO2, hits give low values 0.926 | locus YNL222W, strain SSU72, hits give low values 0.921 | locus YNL307C, strain MCK1 (second series), hits give low values 0.759 | locus YOL078W, strain AVO1, hits give low values 0.92 | locus YOL136C, strain PFK27, hits give low values 0.752 | locus YOR061W, strain CKA2, hits give low values 0.835 | locus YOR119C, strain RIO1, hits give low values 0.863 | locus YOR329C, strain SCD5, hits give low values 0.948 | locus YPL031C, strain PHO85, hits give low values 0.82 | locus YPL153C, strain RAD53, hits give low values 0.759 | locus YPL204W, strain HRR25, hits give low values 0.773 | locus YPL209C, strain IPL1, hits give low values 0.946 | locus YPR025C, strain CCL1, hits give low values 0.953 | locus YPR106W, strain ISR1, hits give low values 0.944 | locus YPR111W, strain DBF20, hits give low values 0.939 | strain NNK1, hits give low values 0.932 | strain TSCII, hits give low values 0.916
active: locus YER123W, strain YCK3, hits give low values 0.453 | [2] 0.734 | locus YHR079C, strain IRE1, hits give low values 0.426 | locus YJL095W, strain BCK1, hits give low values 0.432 | locus YLR113W, strain HOG1, hits give low values 0.487 | locus YOR231W, strain MKK1, hits give low values 0.413 | locus YPL256C, strain CLN2, hits give low values 0.464

CCOC(=O)c1cnc(SCC(=O)c2ccc(Cl)cc2Cl)[nH]1
inactive: locus YAL013W, strain DEP1, hits give low values 1 | locus YBR229C, strain ROT2, hits give low values 1 | [1] 1 | locus YDR150W, strain NUM1, hits give low values 1.02 | locus YEL061C, strain CIN8, hits give low values 1.03 | locus YGR078C, strain PAC10, hits give low values 1.02 | [2] 0.936 | locus YHR087W, strain rtc3, hits give low values 1.01 | locus YJL187C, strain SWE1, hits give low values 1.03 | locus YJR043C, strain POL32, hits give low values 0.999 | locus YJR075W, strain HOC1, hits give low values 1 | locus YKL190W, strain CNB1, hits give low values 0.993 | locus YLR039C, strain RIC1, hits give low values 0.934 | locus YLR058C, strain SHM2 (second series), hits give low values 1.01 | locus YLR085C, strain ARP6, hits give low values 1.06 | locus YLR262C, strain YPT6, hits give low values 0.914 | locus YML094W, strain GIM5, hits give low values 1.01 | locus YMR219W, strain ESC1, hits give low values 1.01 | locus YMR263W, strain SAP30, hits give low values 0.938 | locus YNL153C, strain GIM3, hits give low values 1 | locus YNL298W, strain CLA4 (second series), hits give low values 1.04 | locus YNL322C, strain KRE1, hits give low values 1.01 | locus YNR030W, strain Alg12, hits give low values 0.988 | locus YPL055C, strain LGE1, hits give low values 1.08 | locus YPL241C, strain CIN2, hits give low values 1.01 | locus YPR135W, strain CTF4, hits give low values 0.851
